Measured values taken from PubChem BioAssay AID1347417 (National Center for Advancing Translational Sciences (NCATS), 2020).
About 5,300 (4.4%) of roughly 120,000 compounds were called active. Entries that show only a call come without a potency. Another 22% or so got no clear call; they are omitted. Calls come from the whole dose curve; as a rule, active = well fitted inhibition curve with a large enough effect; inconclusive = small, poorly fitted or top-dose-only effect; inactive = no such curve, though single readings can be large or run the other way. This excerpt belongs to a sample that is enriched for actives.

assay: qHTS Primary assay for Inhibitors of Plasmodium falciparum Dd2 growth in vitro; note: nearly all actives have a fitted effect of over 65% in size; conditions: P. falciparum Dd2 growth, SYBR Green, 72 h; series mostly up to 28.9 µM
Procedure, shortened: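 Infected erythrocytes (Dd2, 0.3% parasitemia, 2.5% hematocrit final) are added to compound in RPMI-1640/Albumax II medium, grown 72 h at 37C in low oxygen, then lysed with saponin/Triton-X containing SYBR Green and read by fluorescence.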
Potency is the fitted concentration of half-maximal effect.

Structure (SMILES) | Potency
COc1ccc(OCc2nc(C)c(CCO)c(=O)n2CC(=O)Nc2ccccc2C)cc1 | inactive
COc1ccccc1Nc1c2c(nc3ccc(NC(=O)/C=C/c4cc(OC)c(OC)c(OC)c4)cc13)CCCC2 | 3.98 µM (active)
CCOc1ccccc1NC(=O)Cn1c(=O)n(Cc2ccccc2)c(=O)c2c(C)c(C(=O)N(C)C)sc21 | 3.16 µM (active)
CC(C)c1noc(-c2cn(C3CCN(C(=O)COc4ccc(F)cc4)CC3)nn2)n1 | 10 µM (active)
CCOc1cccc(CN2CCC3(CC2)CN(C)CC3COC)c1 (stereo unspecified) | 4.47 µM (active)
Cc1nc(SCC(=O)N2CCN(c3ccccc3)CC2)[nH]c(=O)c1C | inactive
C[C@@H](NC(=O)COc1ccccc1)c1c(-c2ccc(F)cc2)noc1C(=O)O | inactive
CCCC(c1cccs1)n1cc(-c2cncnc2)nn1 (stereo unspecified) | inactive
Cc1occc1C(=O)NC1CCc2nn(CC3CC3)c(=O)n2CC1 (stereo unspecified) | inactive
CC(C)C(=O)N1CCOc2ccc(CN3CCc4ccccc4C3)cc2C1 | inactive
c1cc(-c2ccsc2)n2nc(C3CCCO3)nc2n1 (stereo unspecified) | inactive
CN(C)C[C@H]1C[C@@H](CO)CN(C(=O)CCc2ccncc2)C1 | inactive
Cc1cc(C)cc(NC(=O)Cn2nc3n(c2=O)CCCC3)c1 | inactive
O=C(c1ccc(F)cc1)N1CCCC(c2nn(-c3cccc(Cl)c3)c(=O)[nH]2)C1 (stereo unspecified) | inactive
CCOc1ccccc1NC(=O)N1CCC(n2c(C)cnc2-c2cccnc2)CC1 | inactive
CN[C@@H](CC(C)C)C(=O)N[C@@H]1C=C(C(=O)N[C@@H](Cc2ccc(O)cc2)C(N)=O)C[C@@H](O)[C@@H]1O | inactive
N#Cc1cccc(CN2CCC(C3=NC(O)c4cc(F)ccc4N3)CC2)c1 (stereo unspecified) | inactive
CC(C)Cc1ccc(CN2CCC3(CC2)Cc2ccccc2CNC3=O)cc1 | 11.2 µM (active)
COc1ccccc1CNC(=O)c1cc2c(s1)CCN(C(=O)c1ccccc1)C2 | inactive
CN(C)C[C@@H]1CN(C)C[C@H]1NS(=O)(=O)c1cccc(C(F)(F)F)c1 | 3.55 µM (active)
Cc1ccc(CN2CCC(C3CCN(C)CC3)C2)o1 (stereo unspecified) | inactive
COC(=O)[C@@H]1Cc2c([nH]c3ccccc23)[C@H]2C[C@@H](NCCN3CCOCC3)C[C@@H](c3ccccc3F)N21 | inactive
Cc1nn(-c2ccccc2)c(C)c1CN1CCCC12Cc1ccccc1CNC2=O (stereo unspecified) | 2.24 µM (active)
Cc1cccc(Nc2nc(C)nc(N)c2S(=O)(=O)c2ccccc2)c1 | inactive

Structure (SMILES) | Potency
CN(C)C(=O)c1nc(-c2cccnc2)c2ccccn12 | inactive
O=C(Nc1ccc([C@@H](O)[C@H]2COCC(=O)N2CCCc2ccccc2)cc1)C1CC1 | inactive
CCOc1ccc(NC(=O)Cn2cc(C(=O)c3ccc(C)cc3)c(=O)c3cc4c(cc32)OCCO4)cc1 | inactive
CC(C)(C)CC(=O)Nc1ccc2c(N3CCOCC3)ncnc2c1 | inactive
Cc1cc2nc(NC(=O)c3ccc(S(=O)(=O)N4CCOCC4)cc3)sc2cc1C | inactive
CC(=O)N1CCCC(c2nn(-c3ccccc3)c(=O)[nH]2)C1 (stereo unspecified) | inactive
O=C(N[C@@H]1CN[C@H](CO)C1)c1ccncc1 | inactive
CC(C)c1ccc(C2CC(=O)N3CN(C4CCCCC4)CSC3=C2C#N)cc1 (stereo unspecified) | 11.2 µM (active)
COc1ccccc1CCC(=O)N1CCC[C@H]1c1nc(-c2ccccc2)no1 | inactive
C=C(C)CN(CC)C(=O)c1c(C)oc2c1CN(Cc1cccc(F)c1)CC2 | 8.91 µM (active)
O=C(C1CCOCC1)N1CCC2(CC1)CC(N1CCCC1)CCO2 (stereo unspecified) | inactive
COc1ccccc1-c1cc(-c2cn[nH]c2)c2onc(C)c2n1 | inactive
COCCN1C(=O)c2ccccc2C(C(=O)NC2CCCCCC2)C12CCCCC2 (stereo unspecified) | inactive
CCCN1CCN(C(=O)CC2CCCN(c3cnn(CCOC)c(=O)c3)C2)CC1 (stereo unspecified) | inactive
CC(=O)N1CCC(NC[C@@H]2C=C(C)[C@H](Cc3nc4ccccc4n3C)C[C@H]2C(C)C)CC1 | 4.47 µM (active)
COCCN1CC[C@H]2CN(C(=O)Cc3ccc(OC)cc3)CC[C@H]2CC1=O | inactive
Cc1ccc(S(=O)(=O)N2CCCC(CCC(=O)NC3CCCCC3)C2)cc1 (stereo unspecified) | 12.6 µM (active)
COC(=O)c1ccc(NC(=O)c2cc(S(=O)(=O)N3CCC(C)CC3)cn2C)cc1 | inactive
COc1ccc(CN2CC[C@@H]3CN(S(C)(=O)=O)[C@@H]3C2)c(OC)c1 | inactive
Cc1ccccc1C(=O)N[C@@H]1CN(c2ncccn2)C[C@H]1CO | inactive
O=C(Cc1cccs1)NC1CCCN(c2cc(-c3ccccc3)[nH]n2)C1 (stereo unspecified) | inactive
Cc1cc(N2CCCC(Cn3cc(Cc4ccccc4)nn3)C2)nc(N)n1 (stereo unspecified) | 12.6 µM (active)
CCc1ccc(Nc2nn3c(=O)c4cc5c(cc4nc3s2)OCO5)cc1 | inactive
COc1ccc(C(=O)N2[C@@H]3CC[C@H]2CC(NC(=O)c2ccncc2)C3)cc1OC (stereo partly specified) | inactive

Structure (SMILES) | Potency
Cc1ccc(C(=O)Nc2ccc3[nH]c(=O)c(=O)[nH]c3c2)cc1 | inactive
Cc1ccccc1OCCSc1nc2ccc(NC(=O)c3ccco3)cc2s1 | 2.24 µM (active)
COC[C@H]1CCCN1C(=O)C(C)[C@@H]1CC[C@@]2(C)CC[C@H](NC(C)=O)[C@@H](C)[C@@H]2[C@H]1O (stereo partly specified) | inactive
O=C(N[C@@H]1CCOC[C@H]1Oc1ccccn1)c1cc(C2CC2)no1 | inactive
COC(=O)c1ccccc1NC(=O)c1ccc(COc2ccccc2Cl)o1 | inactive
O=C1NCCCCCN(C(=O)NCCc2ccccc2)[C@H]2CCC[C@@H]12 | inactive
Cc1ccc(C(=O)Nc2ccc(C(O)[C@H]3COCC(=O)N3Cc3ccccc3F)cc2)cc1 (stereo partly specified) | inactive
Cc1cccc(C(=O)N2C[C@@H](Oc3cccnc3)C[C@H]2C(=O)N2CCCC2)c1 | inactive
CCCCCC(=O)Nc1nc2c(s1)C[C@@H]1[C@](C)(CO)[C@H](O)CC[C@@]1(C)[C@@H]2CC(=O)N1CCC(C(N)=O)CC1 | inactive
Cc1sc2cc(C(=O)N(C)C)[nH]c2c1CN1CCCCC1 | inactive
Cc1ccc(CN2CCC3OCCN(Cc4ccccc4)C(=O)C3C2)o1 (stereo unspecified) | inactive
Cc1cc(N2CCC(NC(=O)c3ccc(N(C)C)cc3)C2=O)ccc1F (stereo unspecified) | inactive
O=C(COc1ccccc1)NCc1ccc2c(c1)CCN2C(=O)c1ccc(F)cc1 | inactive
CC(C)NC(=O)Cc1ccc(N(Cc2cccc(F)c2)C(=O)c2ccco2)cc1 | inactive
CCn1nccc1C(=O)N1CCCC(c2nc(-c3cccnc3)no2)CCNC(=O)CC1 (stereo unspecified) | inactive
O=C1CCN(C(=O)CN2CCCCCC2)CCCC(c2nc(-c3ccccc3)no2)CCN1 (stereo unspecified) | inactive
COc1ccc(Cl)cc1NC(=O)Cn1c(=O)c2ccccc2n2nncc12 | inactive
COc1ccc(CNC(=O)Cn2cccc2-c2nc(-c3ccc(F)cc3)no2)cc1 | inactive
COc1cc2nc(NCC(C)c3ccccc3)n3nc(-c4ccccc4)nc3c2cc1OC (stereo unspecified) | 3.55 µM (active)
O=C(c1ccccc1)N1CCC2(CC1)C(=O)NCN2C(=O)CCCN1CCCC1 | inactive
CN1CCCCCCN(C(=O)C2CCOCC2)[C@H]2CCC[C@H]2C1=O | inactive
O=C(CCCN1C(=O)C(c2ccccc2)Oc2cccnc21)NCCc1noc(-c2ccncc2)n1 (stereo unspecified) | inactive
Cc1cc(C)cc(C(=O)NCCc2noc(C)n2)c1 | inactive
CC(=O)Nc1ccc2nc(SCCOc3cc(C)cc(C)c3)sc2c1 | inactive

Structure (SMILES) | Potency
COc1ccccc1CNC(=O)CCn1c(=O)c2ccccc2n(CC(=O)Nc2cccc(Cl)c2)c1=O | inactive
COC(=O)c1ccc(NC(=O)CCc2c(C)nc3c(c(C)nn3-c3ccc(C)cc3)c2C)cc1 | 6.31 µM (active)
Fc1ccc(NC2CCCN(Cc3ccc(C#Cc4cncnc4)cc3)C2)cc1F (stereo unspecified) | inactive
CN(Cc1ccccc1)C(=O)C1CCCN(c2cnn(Cc3ccccc3)c(=O)c2)C1 (stereo unspecified) | inactive
O=C(c1ccc(F)cc1)N1CCC2(CN[S+](=O)([O-])c3ccccc3N2)C1 (stereo unspecified) | inactive
COc1ccc(CNC(=O)c2ccc3c(c2)N(C)C2CCCCN2C3=O)c(OC)c1 (stereo unspecified) | inactive
CN1CCOC(CNc2ncc(C(C)(C)C(=O)O)c(N3CCOCC3)n2)C1 (stereo unspecified) | inactive
COC(=O)C1=CN(CC(=O)Nc2ccc(F)cc2F)S(=O)(=O)N=C1C | inactive
COC[C@H]1CCCN1Cc1nc(C2(O)CCN(CC3CCCCC3)CC2)cs1 | 10 µM (active)
COc1ccc(CN2CCC3(CC2)Cc2ccccc2CNC3=O)cn1 | inactive
N#Cc1ccc(S(=O)(=O)N2CC(n3cc(C(=O)NCc4ccccc4)nn3)C2)cc1 | inactive
NC(=O)c1ccc(NC(=O)C2CC(=O)N(c3n[nH]c4cccc(F)c34)C2)cc1 (stereo unspecified) | inactive
Cc1ccc(-c2nc(N3CCOCC3)cc3c2CN(Cc2cnn(C)c2)C3=O)cn1 | inactive
Fc1cccc(CN2CCC(N3CC(OCC4CC4)C34CCCCC4)CC2)c1 (stereo unspecified) | 0.501 µM (active)
CCc1cc(=O)n(CC(=O)Nc2ccc(OC)c(OC)c2)c(N2CCOCC2)n1 | inactive
Cc1ccccc1-c1[nH]nc2ncc(-c3ccccc3)nc12 | 3.98 µM (active)
COc1cccc([S+](=O)([O-])N2CCCC3(CC(c4cccc(C(F)(F)F)c4)=NO3)C2)c1 (stereo unspecified) | inactive
O=C(c1nc(-c2cccnc2)c2cnccn12)N1CCN(c2ncccn2)CC1 | inactive
O=C(Cc1ccc(OC(F)(F)F)cc1)N1CC2CC(C1)[C@H]1CCCC(=O)N1C2 (stereo partly specified) | inactive
CCC(CC)NC(=O)C1Cn2cccc2C(=O)N1 (stereo unspecified) | inactive
CC1Oc2ccc(NC(=O)c3ccc([N+](=O)[O-])cc3)cc2CN(Cc2ccccc2)C1=O (stereo unspecified) | inactive
CCc1cc(=O)n(CC(=O)Nc2cccc(C(C)=O)c2)c(-c2ccccc2)n1 | inactive
O=C1NCCOCCCN(C(=O)NCCc2ccccc2)[C@H]2CCC[C@@H]12 | inactive
O=C1OCC2(CCN(Cc3ccc(F)c(Cl)c3)C2)N1Cc1ccccn1 (stereo unspecified) | inactive
